Among the data in PubChem BioAssay AID1240 (Sanford-Burnham Center for Chemical Genomics, 2008) are displacement values, retold here.

Where “and” joins values, the source holds several entries; their conditions need not be identical. Equal entries are not always repeated. Screen size: about 50,000 compounds; about 800 (1.6%) showed an effect of 50% or more. Many of the other results were omitted from the sample, so strong results are more common in it than they were.

The test deals with Bcl-2-like protein 10 (Homo sapiens) (UniProt Q9HD36). As to the kind of experiment: TR3 peptide-Bcl-B binding displacers, biochemical primary FP assay, phenotype converters (AID 1240).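 Also: 0% = Bcl-B with tracer peptide and DMSO and 100% = tracer peptide lacking Bcl-B.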 Particulars: GST-Bcl-B / FITC-TR3 peptide fluorescence polarization; stronger effect = higher value; compound at 3.75 mg/L.
Sequence of Bcl-2-like protein 10 (Homo sapiens) (Q9HD36 whole entry, looked up): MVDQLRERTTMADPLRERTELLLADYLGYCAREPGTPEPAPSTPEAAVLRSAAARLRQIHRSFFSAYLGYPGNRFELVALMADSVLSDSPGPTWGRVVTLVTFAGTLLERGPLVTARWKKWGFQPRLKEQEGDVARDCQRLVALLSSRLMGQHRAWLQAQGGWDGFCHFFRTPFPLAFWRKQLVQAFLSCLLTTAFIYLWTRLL
As for `CC(=O)c1ccc(N2CCN(C(=O)c3cccs3)CC2)c(F)c1`, the displacement was -4.6%.

With `CCOC(=O)c1c(NC(=O)c2cc(Cl)ccc2[N+](=O)[O-])sc(C(=O)N(CC)CC)c1C`, the displacement is -1.1%.

For the compound `COC(=O)c1ccc(C(=O)OC)c(NC(=O)/C=C/c2ccco2)c1`, the displacement came to 63.5%. With `COc1ccc(Br)cc1/C=C/C(=O)N1CCN(c2ccc([N+](=O)[O-])cc2)CC1`, the displacement was 12.3%. As for `N#C/C(=C\c1ccc(-c2ccc(Cl)c(Cl)c2)o1)c1ccccc1`, the displacement worked out at 135%.

Regarding `COc1ccc(NC(=O)CN(c2ccc(Cl)cc2)S(C)(=O)=O)c(OC)c1`, the displacement is 10.7%.

As for `COC(=O)c1c(NC(=O)c2ccco2)sc2c1CCC2`, the displacement was determined as 91.1%.

For the compound `Cc1ccc(S(=O)(=O)Nc2cc(C(C(=O)OC(C)C)C(=O)C(F)(F)F)c(O)c3ccccc23)cc1` (stereo not given), the displacement was -5.6%. As to `CC(=O)NC1=NC(=O)/C(=C\C=Cc2ccccc2)S1`, the displacement was -42.4%. With `CC(=O)Oc1ccc(-c2cccc(C(=O)NC(CO)C(O)c3ccc([N+](=O)[O-])cc3)c2)cc1` (stereo not given), the displacement was 10.4%. As for `O=c1oc2ccccc2nc1/C=C(\O)c1cccs1`, the displacement is 61.3%.

Turning to `O=S(=O)(Nc1ccc(SC(F)F)cc1)c1cccc2cccnc12`, the displacement was found to be 1.7%.

`Cc1ccccc1-c1cc(C(=O)N2CCOCC2)c2ccccc2n1`: the displacement was 4%.

Turning to `O=C(Oc1ccccc1C(=S)N1CCOCC1)c1cccc([N+](=O)[O-])c1`, the displacement was 10.7%. In the case of `CCN(Cc1ccccc1)S(=O)(=O)c1ccc(NC(C)=O)cc1`, the displacement was 19.2%. Turning to `COC(=O)c1ccc(C(=O)OC)c(NC(=O)/C=C/c2ccccc2)c1`, the displacement was 8.7%. Take `O=C(CCN1C(=O)c2ccccc2C1=O)NCC1CCCO1` (stereo not given): the displacement was 9.6%. Take `Cc1ccccc1/[N+]([O-])=C/c1cccs1`: the displacement was 0.1%.

Regarding `CC(C)c1ccc(/C=C2/SC(=O)N(c3ccccc3)C2=O)cc1`, the displacement is 1.4%.

With `O=C1NC(=Nc2ccc(F)cc2)S/C1=C/c1ccc(Br)cc1`, the displacement was 8%. As to `Cc1cc2nc(-c3ccc(C)c(NC(=O)/C=C/c4ccco4)c3)oc2cc1C`, the displacement was determined as -5.3%. For the compound `COc1ccc(/C=C2\N=C(c3ccccc3F)OC2=O)c(OC)c1`, the displacement worked out at 72.1%. Regarding `N#C/C(=C/c1ccccc1)C(=O)Nc1ccc(Cl)c(Cl)c1`, the displacement was 1.5%.

For the compound `COCCOC(=O)c1c(C)oc2ccc(OCc3c(F)c(F)c(F)c(F)c3F)cc12`, the displacement was 10.8%. With `COc1cc(C=C2C(=O)c3ccccc3C2=O)ccc1OCc1ccc(I)cc1`, the displacement was -11.5%. Take `CCOc1cc(/C=C2/SC(=S)NC2=O)ccc1OC`: the displacement was 119%.

As for `COc1cccc(C(=O)Nc2cc(-c3nc4ccccc4o3)ccc2OC)c1`, the displacement came to -29.6%.

On to `N#C/C(=C\c1ccc(-c2ccc3c(c2)COC3=O)o1)c1nc2ccccc2[nH]1`, for which the displacement was determined as 58.6%. `CN(c1ccccc1C(=O)O)C1SC(=O)N(c2ccccc2)C1=O` (stereo not given): the displacement stood at 138%.

`Cc1ccc([N+](=O)[O-])cc1NC(=O)CC1Sc2ccccc2NC1=O` (stereo not given): the displacement came to 3.4%.

Regarding `COc1ccc(C(=O)Nc2ccc(S(=O)(=O)NC(C)=O)cc2)cc1`, the displacement is 13.1%. In the case of `Cc1ccc(N=Cc2c(O)n(-c3ccccc3)c(=O)[nH]c2=O)cc1`, the displacement worked out at -5.6%.

As for `CCOc1ccc(/C=C2\SC(=S)N(CCC(=O)Nc3ccccn3)C2=O)cc1`, the displacement was found to be -4.3%. Consider `COc1cccc(C2C(C(=O)Nc3ccccc3)=C(C)N=c3s/c(=C\c4cccs4)c(=O)n32)c1` (stereo not given), for which the displacement is 79.1%. As to `COc1ccccc1/C=C1/C(=O)NC(=O)N(c2ccccc2OC)C1=O`, the displacement is -2.3%. With `CCOc1ccc(NC2=C(Cl)C(=O)N(c3cccc(Cl)c3Cl)C2=O)cc1` the figure was 16.3%; with `COc1ccccc1/C=C1\C=C(c2ccc(Cl)cc2)OC1=O`, 9.6%.

With `COc1ccc(/C=C(/C#N)c2nc(-c3ccc(Br)cc3)cs2)cc1OC`, the displacement came out at 101%.

As to `Cc1ccc(NS(=O)(=O)c2cccc([N+](=O)[O-])c2)cc1Cl`, the displacement is -0.2%. For `O=c1oc(-c2ccccc2Cl)nc2ccc(-c3ccc4nc(-c5ccccc5Cl)oc(=O)c4c3)cc12`, the displacement was 11.6%. Next, `COc1ccc(/C=C2\SC(=O)NC2=S)cc1`: 67.8%; `O/N=C/c1cn(-c2ccccc2)nc1-c1ccccc1`: 10%. Next, `CCOC(=O)c1c(NC(=O)/C=C/c2cccs2)sc(C)c1C`: 2.9%. For `Oc1ccc(Br)cc1C=NCc1ccco1`, the displacement was 3.3%. Turning to `CCN(CC)c1ccc(/C=C2\C(=O)NC(=O)N(c3ccc(OC)cc3)C2=O)c(OC)c1`, the displacement came to 10%. With `COc1cc(C=C2C(=O)NC(=O)NC2=O)ccc1OCCOc1ccc(C)cc1` the figure was 32.2%. `N=C1S/C(=C\c2ccc3c(c2)OCO3)C(=O)N1c1ccc(F)cc1`: the displacement was 2.6%. Consider `COc1cccc2cc(-c3nc(-c4ccc(Cl)cc4Cl)cs3)c(=O)oc12`, for which the displacement is -11.5%.

Regarding `CCOC(=O)c1c(NC(=O)COc2cc(Cl)ccc2Cl)sc(C)c1C`, the displacement is -8%. In the case of `O=C(O)c1cccc2c1NC(c1ccc(Cl)cc1)C1CC=CC21` (stereo not given), the displacement was 148%.

For the compound `CSc1ccccc1NC(=O)CC1Nc2cc(C)c(C)cc2NC1=O` (stereo not given), the displacement amounted to -41.6%. For the compound `CCN1C(=O)c2cccc3c(NC(=O)c4ccc(S(=O)(=O)N5CCOCC5)cc4)ccc1c23`, the displacement came out at 8.7%. Take `CCOC(=O)c1c[nH]c2cc(C(=O)OC)ccc2c1=O`: the displacement stood at -19.8%. Take `COc1ccc(Br)cc1C(=O)Nc1cccc(-c2nc3ncccc3o2)c1C`: the displacement is -3.8%.

For the compound `CC(/C=C/c1ccc(N(C)C)cc1)=N\N=C(/N)SC1CC(=O)N(c2ccc(F)cc2)C1=O` (stereo not given), the displacement was -8.3%. For the compound `O=C(NN1C(=O)/C(=C\c2ccccn2)SC1=S)c1ccccc1`, the displacement is -15.1%. In the case of `CCOC(=O)c1c(NC(=O)c2ccc(Cl)cc2Cl)sc(C)c1C`, the displacement was 6.1%. For the compound `CC(C)OC(=O)c1ccc(NC(=O)c2cccc(Br)c2)cc1`, the displacement was determined as 69.2%.

With `Cc1ccc(/C(O)=C2\C(=O)C(=O)N(c3nncs3)C2c2cccc(Cl)c2)cc1` (stereo not given), the displacement is 12.7%. Take `O=c1oc2cc(OCc3ccc(F)cc3)ccc2cc1-c1nc2ccccc2s1`: the displacement worked out at 52.5%.

Take `CC1CCCN(Cc2c(O)ccc3cc(-c4nc5ccccc5[nH]4)c(=O)oc23)C1` (stereo not given): the displacement amounted to 106%. For the compound `COc1ccc(C2CC(O)C(C)C(c3ccc(OC)cc3)N2)cc1` (stereo not given), the displacement was 7.8%.

On to `CCOc1ccccc1NC(=O)CN1C(=O)/C(=C/c2cccc(Br)c2)SC1=S`, for which the displacement came to 78.7%. For the compound `CCOC(=O)C1=C(C)N=c2s/c(=C\c3ccco3)c(=O)n2C1c1cccc(OC)c1` (stereo not given), the displacement was -25.3%. As for `COc1ccc(/C=C2/C(=O)ON=C2c2ccccc2)cc1`, the displacement is 13.6%. On to `COc1ccc(S(=O)(=O)N(CC(=O)N2CCN(c3ccccc3)CC2)c2ccc(C)cc2)cc1OC`, for which the displacement is 6.1%. With `COc1cc(/C=C2/C(=O)NC(=O)N(c3cccc(C)c3)C2=O)ccc1OCC(=O)O` the figure was -14.8%; with `Cc1cc(=O)[nH]c(SCc2cccc(Oc3ccccc3)c2)n1`, -8% and 5.2%; with `COc1ccc(C(=O)N2CCN(c3cccc(C)c3C)CC2)c(OC)c1`, -4.4%.

Take `O=C(COc1ccc(Cl)cc1)N/N=C/c1ccc(I)o1`: the displacement is -6%.
